Sampled rows, rich in hits. Any-hit rate of the full collection: about 4.2%.
tim23-1 inh: growth inhibitors of tim23-1 mutant yeast, primary screen, luminescence, uHTS; 1.3% of 330,000 active; AID 463212, 2010; S. cerevisiae tim23-1 growth, BacTiter-Glo luminescence, 24 h; inhibition, % at 20 µM;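 active = growth inhibition of the mutant yeast at or above 50%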;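 note: temperature-sensitive mutant grown at 25 °C; plate controls were DMSO-treated mutant yeast for no effect and medium wells lacking yeast for full effect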
NALP1 inh: NALP1 inflammasome inhibitors in reconstituted yeast, colorimetric, S. cerevisiae, triplicate retest; S. cerevisiae NALP1/ASC/caspase-1 growth, X-gal OD620, 72 h; inhibition, % at 10 µM; 0.61% of 280,000 active; in the data active = inhibition mostly above about 24%, no sharp cut-off; inactive = mostly below about 32%
TIM10 inh: growth inhibitors of isogenic TIM10 control yeast, primary screen, counter-screen for tim10-1 yeast inhibitor project, luminescence, uHTS. S. cerevisiae TIM10 strain growth, BacTiter-Glo luminescence, 24 h. inhibition, % at 10 µM. 1.4% of 330,000 active;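 active = inhibition of 40% or more at the single tested concentration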;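 note: wild-type TIM10 isogenic control strain grown at permissive 25 °C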
tim10-1 inh: growth inhibitors of tim10-1 mutant yeast, primary screen, luminescence, uHTS. S. cerevisiae tim10-1 ts strain growth, BacTiter-Glo, 24 h. inhibition, % at 20 µM. 2.2% of 330,000 active;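 active = inhibition of at least 40%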;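 note: mutant grown at 25 °C; 0% = DMSO wells with yeast and 100% = wells holding no yeast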
NLRP3 yeast inh: NALP3 inflammasome inhibitors in reconstituted yeast, primary screen, luminescence, uHTS; 0.39% of 330,000 active; Yeast reconstituted NLRP3/ASC/caspase-1, beta-gal luminescence, 24 h; inhibition, % at 10 µM; AID 2825, 2010;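 active = inhibition of 50% or more; inactive = inhibition below 50%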;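 note: plate controls were induced DMSO wells for no effect and uninduced yeast grown without galactose for full effect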
V-ATPase pH: regulators of yeast V-ATPase proton pumping, primary screen, pHLuorin cytosolic pH fluorescence | S. cerevisiae | response, % at 10 µM | 0.37% of 350,000 active; in the data active = response mostly above about 7.3%, no sharp cut-off; inactive = mostly below about 5.4%; note: actives read high
tim10-1 confirm: growth inhibitors of tim10-1 mutant yeast, confirmation, single concentration, luminescence, S. cerevisiae | shares compounds with tim10-1 inh | S. cerevisiae tim10-1 ts strain growth, BacTiter-Glo, 24 h | inhibition, % at 20 µM | 56% of 7,400 active;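 active = inhibition of yeast growth at or above a set limit in either of two repeat tests at 20 µM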;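 note: tim10-1 mutant grown at permissive 25 °C to find synthetic lethal compounds; 0% = DMSO yeast wells and 100% = medium wells without yeast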
Active calls of the source: *; . = not tested or not shown.

SMILES	tim23-1 inh	NALP1 inh	TIM10 inh	tim10-1 inh	NLRP3 yeast inh	V-ATPase pH	tim10-1 confirm
Cc1ccc2cc(CN(c3ccccc3)S(=O)(=O)c3ccccc3)c(=O)[nH]c2c1	22	25	8	13	6	2	.
CCOc1cc2nc3c4ccccc4n(C)c3nc2cc1OCC	20	23	11	47*	22	-2	17
CCOC(=O)/C(C#N)=C1/C(=O)N(Cc2ccccc2)c2ccccc21	48	9	31	49*	15	-1	29
CC(/C=N/NC(=O)Cc1cccs1)=C\c1ccco1	11	1	-11	-6	16	1	.
O=C(COC(=O)Cc1n[nH]c(=O)c2ccccc12)Nc1ccc(Cl)cn1	10	.	10	6	24	1	.
COc1ccccc1N(C)S(=O)(=O)c1ccc(C(=O)NC(C)c2ccccc2)cc1 (centres undefined)	14	.	-24	8	-4	-1	.
CCOc1ccc(S(=O)(=O)N2CCCC(C(=O)NCC3CCCO3)C2)cc1 (centres undefined)	17	4	2	2	11	3	.
O=C(Nc1ncccc1O)C1CCN(S(=O)(=O)c2ccc3ccccc3c2)CC1	27	.	5	28	6	-2	.
CCOc1ccc(NC(=S)NC23CC4CC(CC(C4)C2)C3)cc1	-8	9	-4	-3	20	-2	.
Cc1noc(C)c1CSCC(=O)Nc1cc(Cl)ccc1N1CCCCC1	21	.	-7	15	1	-2	.
S=c1nc(Cc2ccccc2)[nH]c2ccccc12	28	2	31	43*	20	4	12
O=C(c1ccc(Cl)cc1)N1CCN(S(=O)(=O)/C=C/c2ccccc2)CC1	42	.	20	46*	16	2	22
CS(=O)(=O)N(CC(=O)N1CCc2ccccc2C1)c1cccc(Br)c1	24	.	21	21	12	1	.
COc1ccccc1N1C(=NC(=O)COc2ccccc2)SC2CS(=O)(=O)CC21 (centres undefined)	12	11	-9	13	10	-6	.
C=CCN1C(=O)C(O)(CC(=O)c2ccc(-n3cccc3)cc2)c2ccccc21 (centres undefined)	39	29	29	43*	12	-1	36*
CC[N+](C)(C)CC/C=C1/c2ccccc2Sc2ccc(Cl)cc21	-10	12	-13	11	11	-2	.
Fc1cccc(Cl)c1CSc1ccc2nnc(-c3ccccn3)n2n1	-4	-26	36	40*	-25	0	31*
COc1ccc(C2=NN(C(=O)CSc3nnc(-c4ccccc4F)o3)C(c3ccco3)C2)cc1 (centres undefined)	42	42	26	48*	4	4	38*
CC(C)CC(=O)/C(=C/c1ccc(N(C)C)cc1)n1cncn1	34	12	24	24	35	2	.
CC1CCN(c2ccccc2NC(=O)c2ccc([N+](=O)[O-])o2)CC1	-13	3	-6	16	15	-2	.
CNc1cc(C)nc(-n2nc(C)cc2C)n1	31	12	-1	-1	0	4	.
CC1CC(C)CN(C(=O)COC(=O)c2ccc3c(c2)OCCO3)C1 (centres undefined)	26	.	13	9	-4	-1	.
CCCC1=Nc2cc(C(=O)N3CCC(C(=O)OCC)CC3)ccc2Sc2ccccc21	22	9	-1	41*	9	-3	-12
Cc1ccc(C)c(N2C(=O)C3C4C=CC(CC4)C3C2=O)c1 (centres undefined)	8	9	-2	1	4	-1	.
Cc1noc(C)c1COc1ccc(C(=O)N2CCCC(C(F)(F)F)C2)cc1 (centres undefined)	13	4	8	17	2	0	.
SMILES	tim23-1 inh	NALP1 inh	TIM10 inh	tim10-1 inh	NLRP3 yeast inh	V-ATPase pH	tim10-1 confirm
O/N=C/c1ccc(OCc2ccccc2F)c(Cl)c1	38	26	4	41*	18	-3	11
COc1cc(-c2nnc(SCC(=O)NC3CCS(=O)(=O)C3)o2)cc(OC)c1OC (centres undefined)	3	6	-16	-2	13	-2	.
Cc1c(OCC(=O)NCCN2CCOCC2)ccc2c3c(c(=O)oc12)CCC3	-1	29	8	2	-3	-4	.
N/C(=N\OC(=O)c1cccc(Br)c1)c1ccncc1	12	20	11	41*	-36	1	35*
c1ccc(-c2cc(-c3nnc4n3N=C(c3ccc5ccccc5c3)CS4)[nH]n2)cc1	26	40	10	48*	8	-4	8
COC(=O)c1ccc(CN2C(=O)C(C)N(C(=O)c3c(F)cccc3F)c3ccccc32)cc1 (centres undefined)	40	22	-3	24	14	0	.
OC[C@@H]1[C@@H](c2ccc(Cl)cc2)C(c2cccc(Cl)c2)=NN1c1ccccc1	49	.	17	20	.	-14	.
COc1ccccc1-c1nn2c(-c3ccc(C(C)(C)C)cc3)nnc2s1	.	21	.	.	.	.	.
CCOc1ccc(S(=O)(=O)N(C)c2ccc(OCC(=O)Nc3ccc4[nH]c(=O)[nH]c4c3)cc2)cc1	4	9	-1	12	12	-6	.
Fc1ccc(-c2ccnc3nc(N4CCOCC4)nn23)cc1	1	7	-5	26	4	-2	.
Cc1nn(-c2ccccc2)c2c1c(C)c(CCC(=O)N1CCOCC1)c(=O)n2C	31	2	12	41*	24	-1	14
COc1cc2ccccc2cc1C(=O)N(CCN(C)C)c1nc2ccc(Br)cc2s1	18	15	33	54*	13	-5	-9
CCCN(C(=O)Cc1ccc(S(=O)(=O)N2CCOCC2)s1)c1c(N)n(Cc2ccccc2)c(=O)[nH]c1=O	12	0	-3	3	7	-4	.
CCCC(c1nnnn1Cc1cccs1)N1CCN(c2ccc(OC)cc2)CC1 (centres undefined)	24	-16	31	43*	-39	1	16
CN1CCCC(CC2Oc3ccccc3Sc3ccccc32)C1 (centres undefined)	4	37	19	40*	28	3	20
COc1ccc(NC(=O)C2CC2(Cl)Cl)cc1S(=O)(=O)N1CCCCC1 (centres undefined)	.	.	.	.	.	4	.
Cc1nc2ccccc2c2oc(C(=O)N3CCC(C)CC3)cc12	34	-5	-4	46*	4	-2	-28
O=C(COC(=O)c1ccc([N+](=O)[O-])o1)NCc1ccccc1	-57	.	-216	-199	11	-8	.
CCOC(=O)c1c(C)[nH]c(=S)c(C#N)c1-c1ccc(Cl)cc1	36	13	21	54*	17	1	28
CCC(C)(C)NC(=O)Cc1ccc(Cl)cc1	-31	24	-1	-15	-3	2	.
Oc1ccc(C[C@H]2CNC(=S)N2CC2CCCN2C[C@H](Cc2ccc(O)cc2)N2C[C@H](Cc3ccc(O)cc3)N(CC3CCCCCC3)C2=S)cc1 (some centres undefined)	.	.	.	.	.	2	.

Bioassay records deposited in PubChem by several laboratories.
